# Source: the supplement of paper PMC8728848
# This is one part of a sample in which the strongest signals are shown more often than they occur.
# Columns and labels:
# Experiment in all cases: glycan array binding signal (z-score within array); higher = stronger binding
# Details in all cases: glycan notation: IUPAC condensed, linker removed
# [1] = biological target: GlcNAc(b1-4)GlcNAc(b1-4)GlcNAc(b1-4)GlcNAc(b1-4)GlcNAc
# How it was run: (§1)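 Negative Z-scores can be read as non-binding. The Z-score is calculated within each array and then averaged across arrays of one protein sequence at different concentrations or buffers and across linkers. Arrays, 3228 in all, were curated from the Consortium for Functional Glycomics database and kept only where the protein sequence was available.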
# [2] = biological target: GlcNAc(b1-4)GlcNAc(b1-4)GlcNAc(b1-4)GlcNAc(b1-4)GlcNAc(b1-4)GlcNAc
# How it was run: as §1
# [3] = biological target: GlcNAc(b1-4)[GlcNAc(b1-6)]GalNAc
# How it was run: as §1
# [4] = biological target: Man(a1-3)[Man(a1-6)]Man(b1-4)GlcNAc(b1-4)GlcNAc
# How it was run: as §1
# [5] = biological target: Neu5Ac(a2-3)Gal(b1-3)GalNAc
# How it was run: as §1
# [6] = biological target: Neu5Ac(a2-3)Gal(b1-4)[Fuc(a1-3)]GlcNAc
# How it was run: as §1
# [7] = biological target: Neu5Ac(a2-3)Gal(b1-4)[Fuc(a1-3)]GlcNAc(b1-3)GalNAc
# How it was run: as §1
# [8] = biological target: Neu5Ac(a2-3)Gal6S(b1-4)[Fuc(a1-3)]GlcNAc
# How it was run: as §1
# [9] = biological target: Neu5Ac(a2-3)GalNAc(b1-4)GlcNAc
# How it was run: as §1
# [10] = biological target: Neu5Ac(a2-6)Gal(b1-4)Glc
# How it was run: as §1
# [11] = biological target: Neu5Ac(a2-6)GalNAc(b1-4)GlcNAc
# How it was run: as §1
binder,measurement,setting,value
"Ecp6 (Cladosporium fulvum), B3VBK9 (protein) MQSMILFAAALMGAAVNGFVLPRTDDPDCETKATDCGSTSNIKYTVVKGDTLTSIAKKFKSGICNIVSVNKLANPNLIELGATLIIPENCSNPDNKSCVSTPAEPTETCVPGLPGSYTIVSGDTLTNISQDFNITLDSLIAANTQIENPDAIDVGQIITVPVCPSSQCEAVGTYNIVAGDLFVDLAATYHTTIGQIKALNNNVNPSKLKVGQQIILPQDCKNVTTAVA",glycan array binding signal (z-score),[1],13
same,glycan array binding signal (z-score),[2],10.7
same,glycan array binding signal (z-score),[3],-0.103
same,glycan array binding signal (z-score),[4],-0.085
same,glycan array binding signal (z-score),[5],-0.099
same,glycan array binding signal (z-score),[6],-0.099
same,glycan array binding signal (z-score),[7],-0.004
same,glycan array binding signal (z-score),[8],-0.073
same,glycan array binding signal (z-score),[9],-0.052
same,glycan array binding signal (z-score),[10],-0.096
same,glycan array binding signal (z-score),[11],-0.063
